MITF TRPM1 inh: inhibitors of MITF-driven TRPM1 promoter in melanoma cells; inhibition, % at 12.5 µM; SK-MEL-5 TRPM1 promoter luciferase, 24 h; 330,000 compounds, 0.83% hits;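 active means mean inhibition across replicates of 60% or more, whatever share of single replicates reaches that level; inconclusive means some that reach 60%, reason not given; inactive means mean inhibition across replicates below 60%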
KKLEB tox: CF airway cell cytotoxicity counter-screen; KKLEB CF airway cells viability, ATPlite luminescence, overnight; active compounds read low; cells stimulated with P. aeruginosa culture filtrate; activity change (cytotoxicity), % at 5 µM; AID 602141; 360,000 compounds, 0.36% hits;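 active means corrected activity change at or below -50% at 5 µM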
HIF-2a inh: HIF-2a inhibition. inhibition, % at 18.8 µM. AID 624352. 360,000 compounds, 0.72% hits. 786-0 RCC cells HIF-2a reporter, luciferase luminescence, overnight;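 active means inhibition of the luminescence signal of 40% or more relative to plate controls, in a single-dose primary screen at 18.75 µM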
CF NFkB block: blocks PAF-induced NF-kB reporter in cystic fibrosis cells; inhibition, % at 5 µM; 360,000 compounds, 0.86% hits; KKLEB NF-kB-GFP reporter, GFP fluorescence overnight;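 active means at least 50% inhibition at 5 µM, scaled per plate between neutral and stimulator controls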;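 further: PAF is a Pseudomonas aeruginosa culture filtrate used as stimulus; plate controls were PAF-stimulated DMSO wells for no effect and unstimulated DMSO wells for full effect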
Peg3 prom inh-1: inhibitors of Peg3 promoter; 360,000 compounds, 1.7% hits; inhibition, % at 20 µM; HeLa PEG-Prom luciferase reporter, luminescence, overnight; AID 588405;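 active means inhibition of at least 50% at 20 µM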
CHOP inhibitor: CHOP inhibition in unfolded protein response; AID 2732; CHO-K1 CHOP-promoter luciferase, tunicamycin-induced, 15-18 h; 220,000 compounds, 3.8% hits; inhibition, % at 10 µM;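 active means compounds that reduced the stress-induced luciferase reporter signal by more than about 70% of percent inhibition, limit read from the data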;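 further: 0% = tunicamycin plus vehicle and 100% = wells without tunicamycin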
CHOP confirm: confirmation of CHOP induction inhibitors; inhibition, % at 10 µM; CHO-CHOP promoter luciferase reporter, tunicamycin-induced, luminescence; 2,100 compounds, 45% hits; shares compounds with CHOP inhibitor;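 active means mean of three repeat readings of reporter signal inhibition above a set limit, cut at about 70% in these data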;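 further: 0% = tunicamycin plus vehicle and 100% = wells lacking tunicamycin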
Peg3 prom inh-2: Peg3 promoter inhibition confirmation | shares compounds with Peg3 prom inh-1 | HeLa PEG-Prom luciferase reporter, luminescence, overnight | inhibition, % at 20 µM | 1,300 compounds, 84% hits | AID 602417;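 active means at 20 µM dose, 40% or more inhibition averaged across four replicates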
CF NFkB conf: CF NF-kB inhibition confirmation, single concentration; AID 602472; 1,300 compounds, 64% hits; KKLEB CF airway cells, PAF-induced NF-kB-GFP fluorescence, overnight; inhibition, % at 5 µM; shares compounds with CF NFkB block; in the data active means inhibition above about 40%;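 further: stimulus PAF is a Pseudomonas aeruginosa filtrate and not platelet activating factor; plate controls were DMSO wells with stimulus for no effect and unstimulated DMSO wells for full effect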
* hit, by the source's call; ? = inconclusive; . = no result given. Only some compounds are listed: those with a hit (about 4.3% of all), similar ones and a draw of the others.

SMILES | MITF TRPM1 inh | KKLEB tox | HIF-2a inh | CF NFkB block | Peg3 prom inh-1 | CHOP inhibitor | CHOP confirm | Peg3 prom inh-2 | others
COc1ccc(-c2cc(C(F)(F)F)nc(S(=O)(=O)CCCC(=O)Nc3cc(C)on3)n2)cc1OC | 41 | -75* | -55 | 102* | 111* | 106* | -140 | .
N=c1n(CC(=O)c2ccc([N+](=O)[O-])cc2)c2ccccc2n1Cc1ccc(Cl)cc1 | 92* | -36 | 10 | 7 | 109* | 105* | 122* | 97*
NC(=O)CC(NC(=O)Cc1cccc2ccccc12)c1ccc(NC2CCCCC2)c([N+](=O)[O-])c1 (stereo not given) | -1 | -22 | -11 | 11 | 78* | 105* | 13 | 14
CN(C)S(=O)(=O)c1ccc(C(=O)NN2C(=O)NC3(CCCCC3)C2=O)cc1 | 5 | 16 | 2 | -31 | 9 | . | . | .
Cc1nc2c(=O)n(C)c(=O)n(C)c2nc1Cl | 43 | 9 | 39 | 75* | 108* | 109* | 118* | . | CF NFkB conf=-12
C=CCn1c(COc2ccccc2)nnc1SC(C)C(=O)N/N=C/c1cc(Cl)ccc1O (stereo not given) | ? | -6 | 11 | 3 | 60* | 97* | 128* | 71*
CS(=O)(=O)c1ncc(Cl)c(C(=O)Nc2ccc(N3CCOCC3)cc2)n1 | 92* | -28 | 15 | 92* | 104* | . | 117* | . | CF NFkB conf=79*
CC(C)(C)c1ccc(C(CC(=O)O)NC(=O)Cc2ccccc2)cc1 (stereo not given) | -16 | 3 | 13 | -7 | -19 | . | . | .
CCOc1ccc(N(CC(=O)N2CCN(c3ccc(F)cc3)CC2)S(=O)(=O)c2c(C)noc2C)cc1 | -10 | -9 | -3 | -3 | 8 | . | . | .
FC(F)Sc1ccc(NC(=S)NCC2CCCCC2)cc1 | -17 | -39 | -164 | 50* | -75 | 106* | 15 | . | CF NFkB conf=61*
CCOc1ccc(NC(=S)NC(=O)/C=C/c2ccc(C)cc2)c([N+](=O)[O-])c1 | 29 | -39 | -85 | 32 | 15 | 63 | . | .
COc1ccc(/C=C2\SC(=O)N(CCC(=O)Nc3ccccc3)C2=O)cc1OC | 11 | -44 | 0 | 47 | 8 | 44 | . | .
Cc1ccc(N=Cc2cc3c(cc2O)OC(N)=C(C#N)C3c2ccccc2)cc1 (stereo not given) | 42 | 18 | 35 | 54* | -8 | 99* | 82* | . | CF NFkB conf=74*
Cc1cccc(NC(=O)Nc2ccc(Oc3c(F)c(F)c(F)c(F)c3F)cc2)c1 | 11 | -8 | -13 | 12 | 16 | 10 | . | .
COc1ccc(CCNC(=O)CSc2nc3[nH]ncc3c(=O)n2-c2ccc(C)c(Cl)c2)cc1OC | -7 | 20 | 3 | -34 | -9 | -11 | . | .
CCCCN=C1NN=C(c2ccc3c(c2)OCCO3)CS1 | 16 | -1 | -59 | -2 | -95 | -2 | . | .
O=C(/C=C/c1ccccc1)Nc1cccc(C(=O)O)c1 | 99* | 3 | 87* | -4 | 85* | 97* | 116* | 77*
Cc1cccc(C(=O)OC2CCOC2=O)c1C (stereo not given) | 0 | 2 | 10 | 12 | 18 | . | . | .
O=C1C(Cl)=C(Nc2ccccc2)C(=O)c2ccccc21 | 90* | -83* | 97* | 93* | 102* | 112* | 127* | 98*
CCOC(=O)C1=CN(Cc2ccco2)S(=O)(=O)NC1c1ccc(C(F)(F)F)cc1 (stereo not given) | -4 | 8 | -2 | 4 | -1 | . | . | .
O=S(=O)(CS(=O)(=O)c1ccccc1)c1ccccc1 | -4 | 3 | 10 | -9 | 16 | . | . | .
O=[N+]([O-])c1ccc(-c2nn(-c3ccccc3)cc2/C=N/n2c(-c3cccs3)n[nH]c2=S)cc1 | 2 | -34 | 5 | 56* | 14 | 102* | 101* | . | CF NFkB conf=-7
OC(CSc1ccccc1Cl)CN1CCN(c2ccc(F)cc2)CC1 (stereo not given) | -2 | 3 | -13 | -3 | 14 | 65 | . | .
CCNC(=O)c1c(NC(=O)c2cc(-c3cc(C)ccc3O)n[nH]2)sc2c1CCCC2 | -13 | -33 | -10 | 19 | 60* | 101* | 106* | 17
COc1ccc(NS(=O)(=O)c2ccc3oc4ccccc4c3c2)cn1 | 9 | -8 | 3 | 0 | 30 | 97* | -29 | .
SMILES | MITF TRPM1 inh | KKLEB tox | HIF-2a inh | CF NFkB block | Peg3 prom inh-1 | CHOP inhibitor | CHOP confirm | Peg3 prom inh-2 | others
Cc1cc(/C=c2/sc3nc4ccccc4n3c2=O)c(C)n1-c1ccccn1 | 86* | -54* | 75* | 10 | 75* | 107* | 118* | 88*
CCN1C=CC(=C2C(=O)c3ccccc3C2=O)C=C1 | 100* | -46 | 87* | -11 | 97* | 100* | 115* | 90*
CN(C)c1ccc(/C=C/c2ccc3c4ccccc4ccc3[n+]2-c2ccccc2)cc1 | 104* | -10 | 96* | -131 | 106* | 108* | 123* | 100*
CC(=O)NC(CC(C)C)C(=O)NC(Cc1ccccc1)C(N)=O (stereo not given) | . | . | . | . | . | 20 | . | .
CC[C@@H]1CC=C[C@H]2[C@H]1C(=O)N(Cc1ccccc1)[C@H]2c1ccoc1 | 17 | -19 | 32 | 59* | 88* | 101* | 137* | . | CF NFkB conf=13
CCCCCCN1C=CC(=C2C(=O)c3ccccc3C2=O)C=C1 | 80* | -58* | 39 | -20 | 58* | 99* | 102* | 43*
C=C(C)[C@@H]1CC[C@]2(C(=O)O)CC[C@]3(C)[C@H](CC[C@@H]4[C@@]5(C)CC[C@H](O)C(C)(C)[C@@H]5CC[C@]43C)[C@@H]12 | 5 | 5 | 4 | 70* | 54* | 103* | 66 | . | CF NFkB conf=56*
COC(=O)c1oc2ccc(Br)cc2c1NC(=O)CN1CCN(C)CC1 | 1 | -7 | 4 | 11 | -5 | . | . | .
O=C(c1nnsc1S(=O)(=O)c1ccc(Cl)cc1)N1CCOCC1 | 73* | -33 | 32 | 90* | 95* | 102* | 95* | . | CF NFkB conf=96*
O=C(N/N=C/c1cccs1)c1cncc(Br)c1 | -1 | -7 | -10 | -18 | -20 | -2 | . | .
COc1ccc(NC(=O)COC(=O)CCc2ccccc2)c(OC)c1 | 3 | -4 | 2 | -23 | 1 | . | . | .
S=c1[nH]nc(-c2cc(-c3ccccc3)n[nH]2)n1/N=C/c1ccccc1 | -8 | 24 | -13 | -25 | 1 | 51 | . | .
Nc1cccc2c1C(=O)N(C(=O)/C=C/c1ccc(F)cc1)C2=O | 42 | -24 | 29 | 65* | 102* | 103* | -111 | . | CF NFkB conf=15
Cc1ccc(O)c(C(=O)CC(=O)c2ccc(Cl)cc2)c1 | -21 | -7 | -129 | 3 | -195 | . | . | .
O=C(Cc1ccc2c(c1)OCCO2)Nc1cc(C(F)(F)F)ccc1N1CCOCC1 | 1 | 0 | 8 | 8 | 16 | . | . | .

Assay outcomes as filed in PubChem BioAssay.
